Data as given in PubChem BioAssay AID652245 (The Scripps Research Institute Molecular Screening Center, 2013).
The whole screen tested about 1,600 compounds, of which about 920 (58%) were called active. So high a share suggests a set chosen from earlier hits. A selection follows. A number with no mark means an inactive call.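 How the source made its calls: active means inhibition above the primary screen's cutoff, the mean inhibition of all screened compounds plus 3 SD (cut at about 13% in these data); inactive means the rest.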

Target: Galanin receptor type 3 (Homo sapiens) (UniProt O60755)
Sequence (O60755 1-299 limits assumed): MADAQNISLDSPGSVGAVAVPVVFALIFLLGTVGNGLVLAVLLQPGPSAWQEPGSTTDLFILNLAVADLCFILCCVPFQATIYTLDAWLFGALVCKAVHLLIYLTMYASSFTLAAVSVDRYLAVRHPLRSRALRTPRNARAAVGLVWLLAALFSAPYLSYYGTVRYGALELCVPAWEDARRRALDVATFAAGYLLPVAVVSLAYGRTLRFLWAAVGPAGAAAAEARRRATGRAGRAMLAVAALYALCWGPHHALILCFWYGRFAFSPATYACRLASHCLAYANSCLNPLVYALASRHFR
Assay: GalR3 antagonist hit confirmation, cell-based, fluorescence, triplicate (AID 652245);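 further: 0% = forskolin plus galanin and 100% = forskolin alone with DMSO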
Settings: HEK293 GalR3 CNG cAMP biosensor, membrane potential fluorescence; at 3 µM; stronger effect = higher value

| Compound | inhibition |
| --- | --- |
| COc1ccc(-n2c(-c3ccccc3)nc3ccccc3c2=O)cc1 | 7.55% |
| COC(=O)C1=C(c2cc3ccccc3s2)C[C@@H]2CC[C@H]1N2C(=O)NCc1cccc2ccccc12 | -2.45% |
| CCCCCCCCCCCCn1ccc(=N)cc1 | 92.6% (active) |
